In the library only some 19% were active in any assay of this set; here they are far more common.
uPA generation = qHTS for Inhibitors of Cell Surface uPA Generation; 0.31% of 330,000 active; Potency, µM (top dose mostly 38.3 µM), usual class: inhibitors; cell surface uPA generation assay, qHTS; active = well fitted inhibition curve with a large enough effect; inconclusive = small, poorly fitted or top-dose-only effect; inactive = no such curve, though single readings can be large or run the other way; tested in mouse RAW 264.7 cells; also: nearly all actives have a fitted effect of over 55% in size
HT1080NT lethal = qHTS for induction of synthetic lethality in tumor cells producing 2HG: qHTS for the HT-1080-NT fibrosarcoma cell line | AID 686970, 2013 | HT-1080-NT fibrosarcoma viability, CellTiter-Glo ATP luminescence, 48 h | Potency, µM (titrated, usually from 46.1 µM), most hits filed as cytotoxic | 1.6% of 360,000 active;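 also: NT is the 2HG producing partner of a matched IDH1 knockdown line; nearly all actives have a fitted effect of over 55% in size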
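A 48-hour cytotoxicity screen used HT-1080-NT cells plated 2 hours before compound delivery. ATP-based CellTiter-Glo luminescence measured viability, normalized to DMSO and no-cell controls.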
IL-1B inflam inh = qHTS for Inhibitors of Inflammasome Signaling: IL-1-beta AlphaLISA Primary Screen. THP-1 LPS/ATP IL-1B secretion, AlphaLISA, 16 h; active compounds read low. activity change, % at 57.5 µM. 4.7% of 360,000 active; in the data active = activity change below about -50%; inconclusive = mostly about -30% to -49%
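Secreted IL-1B measured by AlphaLISA bead assay after 16 h compound exposure of THP-1 cells; compounds (final up to 57.5 uM) added 1 h before LPS (250 ng/mL) and ATP (1.25 mM) stimulation; lower signal means less secretion.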
HT1080 IDH1KD tx = qHTS for induction of synthetic lethality in tumor cells producing 2HG: qHTS for the HT-1080-IDH1KD cell line. HT-1080 IDH1 knockdown viability, ATP luminescence, 48 h. Potency, µM (series often up to 46.1 µM), usual class: cytotoxic. 2% of 360,000 active. AID 686971, 2013
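IDH1KD HT-1080 cells, 750/well, RPMI + 5% FBS; compound pinned after 2 h settling; 48 h, 37 °C; CellTiter-Glo luminescence; % activity normalised to DMSO and no-cell wells; curves fitted, classed by r2 and efficacy.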
DT40 TDP1 no CPT = qHTS for Inhibitors of human tyrosyl-DNA phosphodiesterase 1 (TDP1): qHTS in cells in absence of CPT; DT40 Tdp1-/- hTDP1 cells, no CPT, ATP luminescence, 48 h; Potency, µM (highest dose often 46.2 µM), most hits filed as inhibitors; 15% of 420,000 active; also: nearly all actives have a fitted effect of over 55% in size
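Chicken DT40 Tdp1-/- cells stably complemented with human TDP1 were seeded at 400 cells/well with DMSO in place of 20 nM camptothecin. After compound pinning, cells grew at least 48 hr at 37 °C; viability read by CellTiter-Glo luminescence.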
TDP1 cell CPT = qHTS for Inhibitors of human tyrosyl-DNA phosphodiesterase 1 (TDP1): qHTS in cells in presence of CPT; Potency, µM (top dose mostly 46.2 µM), actives largely listed as inhibitors; AID 686979, 2013; 12% of 420,000 active; chicken DT40 Tdp1-/-;hTDP1 cells + 20 nM CPT, ATP luminescence, 48 h; also: nearly all actives have a fitted effect of over 55% in size
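Chicken DT40 Tdp1-/- cells complemented with human TDP1, 400 cells/well, exposed to compounds plus 20 nM camptothecin for at least 48 h at 37 C; viability read as ATP content by CellTiter-Glo luminescence.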
Numbers stand for hits; . = inactive; ? = inconclusive; / = no result given; [ ] = remark or other dose. Unless noted, calls follow the shape of the dose curve; as a rule, active = well fitted curve in the direction sought with a large enough effect; inconclusive = small, poorly fitted or top-dose-only effect, or another doubt; inactive = no such curve, though single readings can be large; an effect the other way counts as inactive or inconclusive.

SMILES	uPA generation	HT1080NT lethal	IL-1B inflam inh	HT1080 IDH1KD tx	DT40 TDP1 no CPT	TDP1 cell CPT
Cc1cc(C(=O)N2CCN(Cc3ccccc3)CC2)on1	.	.	.	.	.	.
Cn1ccnc1C(=O)c1cccc([N+](=O)[O-])c1	.	.	.	.	.	.
COc1ccccc1-c1cc(C(F)(F)F)nc(S(=O)(=O)CCCC(=O)Nc2cc(Br)ccc2O)n1	/	/	/	/	.	.
COc1ccc(NC(=O)CSc2n[nH]c(C(C)C)n2)c([N+](=O)[O-])c1	.	.	-66.9	.	?	.
Cn1nnc(NC(=S)NC(=O)c2cccc3c(Cl)cccc23)n1	.	.	.	.	.	.
CC(=O)Nc1c(S(=O)(=O)c2ccccc2)c2nc3ccccc3nc2n1Cc1ccccc1	.	.	.	.	.	.
CCCC(=O)Nc1ccc(S(=O)(=O)N2CCCC2)cc1	.	.	.	.	.	.
CCOC(=O)CNC(=S)N(CCCN1CCN(C)CC1)Cc1cccs1	.	.	.	.	.	.
COc1cc(C(=O)N/N=C/c2ccc3c(c2)c2ccccc2n3C)ccc1O	.	?	.	?	14.6µM	?
CCc1ccccc1NC(=O)C(CCSC)NS(=O)(=O)c1ccc2c(c1)oc(=O)n2C (configuration not stated)	/	/	/	/	.	.
CCOc1cc(N2CCOCC2)c(OCC)cc1NC(=O)c1cnccn1	.	.	.	.	23µM	21µM
O=C(NC1CCCC1)c1cc(-c2ccc(Cl)cc2)on1	.	.	.	.	.	.
COc1ccc(OC)c(/C=N/N=C2\SCC(=O)N2Cc2ccco2)c1	.	.	.	.	?	.
CC1=C(C(N)=O)N2C(=O)[C@@H](NC(=O)Cc3ccccc3)C2SC1 (some centres not stated)	/	/	/	/	.[9.04 µM]	.[9.04 µM]
Fc1cccc(-c2nc(-c3ccncc3)no2)c1	/	/	/	/	.	.
CCN1C(=O)N[C@@H](c2ccc(Br)cc2)C(C(=O)OC)=C1C	.	.	.	.	?	?
COc1cc(-c2nc(-c3ccc4c(c3)-c3ccccc3S4(=O)=O)c(-c3ccccc3)[nH]2)cc(OC)c1O	.	.	?	.	16µM	6.5µM
Cc1cc(S(=O)(=O)N2CCOCC2)ccc1OCC(=O)NCc1ccccn1	.	.	.	.	.	.
CC(=O)Nc1nc2ccccc2[nH]1	.	.	.	.	.	.
O=C(COc1ccccc1Cl)NNC(=O)c1ccc(-n2cncn2)c([N+](=O)[O-])c1	.	.	.	.	.	?
CN(C)c1nc(-c2cccc(NS(C)(=O)=O)c2)nc2ccccc12	/	/	/	/	.	.
COc1ccccc1CNC(=O)c1ccc(-c2nc(CS(=O)c3ccc(C)cc3)c(C)o2)cc1 (configuration not stated)	/	/	/	/	13µM	?
COc1ccccc1NC(=O)COC(=O)C1=NN(c2ccccc2)C(=O)CC1	.	.	.	.	.	.
CCC(O)c1cc2c(cc1NC(=O)c1ccccc1F)OCCO2 (configuration not stated)	/	/	/	/	?	.
Nc1ccccc1C(=O)NNc1c2ccccc2nc2ccccc12	.	.	.	.	13µM	?
SMILES	uPA generation	HT1080NT lethal	IL-1B inflam inh	HT1080 IDH1KD tx	DT40 TDP1 no CPT	TDP1 cell CPT
COc1ccc2[nH]c(=O)c(CN(Cc3cccs3)C(=S)Nc3cccc(C)c3)cc2c1	.	.	.	.	13µM	21µM
CN(C)S(=O)(=O)c1ccc(Cl)c(C(=O)NC2=NCCS2)c1	.	.	.	.	.	.
CCOC(=O)N1CCN(C(=O)/C=C/c2ccc(C(C)(C)C)cc2)CC1	.	.	?	.	16µM	?
C=CCn1c(O)c(N=Nc2ccccc2C)c2ccccc21	.	.	.	.	?	18µM
CC(c1ccccc1)c1nnc(NC(=O)c2ccc3c(c2)OCO3)s1 (configuration not stated)	?	.	.	?	18.4µM	?
CC(C)Nc1nc(-c2ccccc2F)c2sc(-c3ccccc3)cc2n1	/	.	.	.	?	?
CCSc1ccc([C@@H]2[C@H]3C(=O)N(CC)C(=O)[C@H]3[C@]3(C(=O)OC)CCCCN23)cc1OC	.	.	.	.	16µM	?
Cc1cccc(-n2c(C)cc(C(=S)N3CCOCC3)c2C)c1C	.	.	.	.	18µM	15µM
COc1ccc(Nc2nc(-c3sc(C)nc3C)cs2)cc1	?	5.2µM	.	3.7µM	1.2µM	1.2µM
O=C(CN1C(=O)c2ccccc2S1(=O)=O)Nc1ccon1	.	.	.	.	.	.
CCc1nnc(NC(=O)c2sc3nc4c(cc3c2N)CCCCCC4)s1	.	?	-72.0	?	?	.
COc1cccc(C(=O)NCc2cn3cccc(C)c3n2)c1	/	/	/	/	.	.
CCCCn1c(NCc2ccncc2)nc2ccccc21	.	.	.	.	.	.
COC(=O)[C@]12CCCCC=C1N(Cc1cccc3ccccc13)C(=O)[C@H](CC(=O)N1CCSCC1)C2	/	?	.	?	?	?
COc1ccc(CCNC(=O)CCCCn2c(=O)c3ccccc3n(Cc3ccc(Cl)cc3)c2=O)cc1OC	/	/	/	/	?	23.1µM
O=C(CNC(=O)C1CCCCC1)OCCOc1ccccc1	/	/	/	/	.	.
CC(=O)c1ccc(NC(=O)CSc2ccc(-c3sc(C)nc3C)nn2)cc1	.	.	.	.	?	13µM
CN(C)C(=O)c1ccc(/C=C/c2ccnc3ccccc23)cc1	/	/	/	/	15.8µM	?
COc1cccc(-c2ccc3c(c2)C2CC3CCN2C(=O)c2ccc(-c3ccccc3)cc2)c1 (configuration not stated)	/	.	.	.	18µM	?
COC(=O)c1ccc2c(c1C(=O)OC)CN(S(=O)(=O)C(C)(C)C)[C@@H]2CCO	.	.	.	.	.	.
CC(=O)NCCOc1nc(N2CCCCC2)nc(N2CCCCC2)n1	.	.	.	.	14.6µM	.

Screening results from PubChem BioAssay.
